Test results taken from paper PMC7862700, “An all-to-all approach to the identification of sequence-specific readers for epigenetic DNA modifications on cytosine”.

How the values were obtained:
Assay in all cases: DAPPL (digital affinity profiling via proximity ligation, sequencing); 10 mM Tris-HCl pH 7.5, 50 mM NaCl, 1 mM DTT, 4% glycerol, room temperature, 30 min; GST-TFs on glutathione beads, 16-mer random dsDNA library, 0.1% formaldehyde crosslink after washing; high values mean tight binding
FLI1 = biological target: T1, FLI1 (Homo sapiens, UniProt Q01543 1-452); conditions: protein: recombinant; tags: N-terminal GST; dsDNA, one strand shown
T1 sequence: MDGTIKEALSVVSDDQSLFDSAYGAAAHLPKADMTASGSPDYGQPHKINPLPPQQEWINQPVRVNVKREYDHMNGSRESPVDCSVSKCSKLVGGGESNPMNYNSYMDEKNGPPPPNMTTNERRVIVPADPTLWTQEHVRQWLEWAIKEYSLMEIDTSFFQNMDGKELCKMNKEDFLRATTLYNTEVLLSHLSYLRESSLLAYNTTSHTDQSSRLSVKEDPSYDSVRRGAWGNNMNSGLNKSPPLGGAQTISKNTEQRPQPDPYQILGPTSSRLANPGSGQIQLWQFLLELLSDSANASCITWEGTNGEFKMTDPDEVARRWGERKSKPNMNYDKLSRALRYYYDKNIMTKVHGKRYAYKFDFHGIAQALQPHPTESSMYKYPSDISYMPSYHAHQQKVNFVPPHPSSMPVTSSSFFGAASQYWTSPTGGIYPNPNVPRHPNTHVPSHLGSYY
Summary of the method: (§1)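 A tag-only sample was pooled with DNA-barcoded human transcription factors that had been expressed in yeast as GST fusions and captured on glutathione beads. The pools were incubated for 30 min at room temperature with 200 nmole of a random double-stranded 16-mer DNA library in Tris/NaCl/DTT/glycerol buffer, then washed, crosslinked with 0.1% formaldehyde, proximity-ligated (BsaI/T4 ligase, 1 h, 37 °C), PCR-amplified and sequenced on an Illumina NextSeq500. Binding signal is each hexamer's read frequency for a factor divided by its frequency for the tag-only sample.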

ELK1 = biological target: T2, ELK1 (Homo sapiens, UniProt P19419 1-428); conditions: protein: recombinant; tags: N-terminal GST; dsDNA, one strand shown
T2 sequence: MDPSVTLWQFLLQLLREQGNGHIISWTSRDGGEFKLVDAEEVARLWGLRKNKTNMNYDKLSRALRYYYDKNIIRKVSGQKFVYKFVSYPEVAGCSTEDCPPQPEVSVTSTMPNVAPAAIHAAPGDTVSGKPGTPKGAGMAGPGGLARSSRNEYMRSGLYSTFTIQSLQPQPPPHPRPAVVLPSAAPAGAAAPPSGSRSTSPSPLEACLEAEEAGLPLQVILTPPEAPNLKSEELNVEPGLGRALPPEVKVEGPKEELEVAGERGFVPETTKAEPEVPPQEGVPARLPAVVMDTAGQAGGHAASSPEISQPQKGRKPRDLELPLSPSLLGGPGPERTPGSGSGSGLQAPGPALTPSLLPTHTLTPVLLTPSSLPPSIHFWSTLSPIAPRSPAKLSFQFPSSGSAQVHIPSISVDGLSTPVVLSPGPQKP
Summary of the method: as §1

GABPA = biological target: T3, GABPA (Homo sapiens, UniProt Q06546 1-454); conditions: protein: recombinant; tags: N-terminal GST; dsDNA, one strand shown
T3 sequence: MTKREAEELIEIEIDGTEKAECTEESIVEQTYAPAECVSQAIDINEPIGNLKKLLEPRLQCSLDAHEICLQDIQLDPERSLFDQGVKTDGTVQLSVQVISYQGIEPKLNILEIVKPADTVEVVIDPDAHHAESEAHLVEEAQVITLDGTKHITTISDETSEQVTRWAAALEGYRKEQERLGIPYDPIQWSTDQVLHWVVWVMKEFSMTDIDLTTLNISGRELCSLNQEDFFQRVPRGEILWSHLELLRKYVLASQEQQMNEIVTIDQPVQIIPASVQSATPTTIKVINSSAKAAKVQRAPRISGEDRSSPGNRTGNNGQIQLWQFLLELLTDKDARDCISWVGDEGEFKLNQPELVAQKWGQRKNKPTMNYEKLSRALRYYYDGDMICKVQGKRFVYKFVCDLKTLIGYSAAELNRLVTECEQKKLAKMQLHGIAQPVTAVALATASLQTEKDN
Summary of the method: as §1

ERG = biological target: T4, ERG (Homo sapiens, UniProt P11308 1-479); conditions: protein: recombinant; tags: N-terminal GST; dsDNA, one strand shown
T4 sequence: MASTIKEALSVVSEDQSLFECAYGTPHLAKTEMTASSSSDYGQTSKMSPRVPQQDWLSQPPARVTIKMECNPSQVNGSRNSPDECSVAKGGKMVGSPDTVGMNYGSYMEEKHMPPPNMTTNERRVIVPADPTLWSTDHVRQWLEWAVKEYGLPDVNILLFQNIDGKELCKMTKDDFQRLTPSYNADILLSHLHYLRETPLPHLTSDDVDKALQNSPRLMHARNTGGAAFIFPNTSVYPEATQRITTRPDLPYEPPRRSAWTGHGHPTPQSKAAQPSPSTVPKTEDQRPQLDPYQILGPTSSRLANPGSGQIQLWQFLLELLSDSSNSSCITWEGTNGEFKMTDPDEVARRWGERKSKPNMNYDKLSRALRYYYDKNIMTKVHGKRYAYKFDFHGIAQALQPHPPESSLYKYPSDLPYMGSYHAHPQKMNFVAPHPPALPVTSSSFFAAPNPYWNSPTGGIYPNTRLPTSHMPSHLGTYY
Summary of the method: as §1

ELF1 = ELF1 (Homo sapiens, UniProt P32519 1-619); conditions: protein: recombinant; tags: N-terminal GST; dsDNA, one strand shown
Summary of the method: as §1

EHF = biological target: T5, EHF (Homo sapiens, UniProt Q9NZC4 1-300); conditions: protein: recombinant; tags: N-terminal GST; dsDNA, one strand shown
T5 sequence: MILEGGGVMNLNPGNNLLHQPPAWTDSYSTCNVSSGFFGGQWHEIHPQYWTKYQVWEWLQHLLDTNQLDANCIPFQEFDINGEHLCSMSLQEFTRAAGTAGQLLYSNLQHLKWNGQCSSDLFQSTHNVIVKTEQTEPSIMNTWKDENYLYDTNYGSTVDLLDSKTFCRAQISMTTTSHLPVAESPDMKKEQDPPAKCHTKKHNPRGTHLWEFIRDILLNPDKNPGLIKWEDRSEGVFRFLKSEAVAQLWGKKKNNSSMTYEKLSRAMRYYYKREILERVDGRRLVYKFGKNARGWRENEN
Summary of the method: as §1

SPI1 = SPI1 (Homo sapiens, UniProt P17947 1-270); conditions: protein: recombinant; tags: N-terminal GST; dsDNA, one strand shown
Summary of the method: as §1

SPIB = SPIB (Homo sapiens, UniProt Q01892 1-262); conditions: protein: recombinant; tags: N-terminal GST; dsDNA, one strand shown
Summary of the method: as §1

ELK3 = biological target: T6, ELK3 (Homo sapiens, UniProt P41970 1-407); conditions: protein: recombinant; tags: N-terminal GST; dsDNA, one strand shown
T6 sequence: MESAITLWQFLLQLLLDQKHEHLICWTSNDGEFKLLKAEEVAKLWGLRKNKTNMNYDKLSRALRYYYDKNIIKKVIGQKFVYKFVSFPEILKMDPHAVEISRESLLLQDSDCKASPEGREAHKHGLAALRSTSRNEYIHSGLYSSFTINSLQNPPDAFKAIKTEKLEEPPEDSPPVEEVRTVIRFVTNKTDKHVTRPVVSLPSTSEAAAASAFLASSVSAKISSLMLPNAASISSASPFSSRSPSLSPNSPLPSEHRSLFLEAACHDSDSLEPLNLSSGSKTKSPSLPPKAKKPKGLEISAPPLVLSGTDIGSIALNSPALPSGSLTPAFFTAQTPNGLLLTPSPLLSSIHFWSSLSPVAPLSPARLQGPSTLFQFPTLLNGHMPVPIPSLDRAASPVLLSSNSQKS
Summary of the method: as §1

FEV = biological target: T7, FEV (Homo sapiens, UniProt Q99581 1-238); conditions: protein: recombinant; tags: N-terminal GST; dsDNA, one strand shown
T7 sequence: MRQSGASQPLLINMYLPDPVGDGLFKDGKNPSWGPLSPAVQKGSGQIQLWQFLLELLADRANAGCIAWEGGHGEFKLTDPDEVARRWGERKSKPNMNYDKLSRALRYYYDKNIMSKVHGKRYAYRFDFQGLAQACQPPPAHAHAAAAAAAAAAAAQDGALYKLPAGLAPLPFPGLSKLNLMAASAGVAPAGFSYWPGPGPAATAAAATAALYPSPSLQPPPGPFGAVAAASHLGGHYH
Summary of the method: as §1

ETV5 = ETV5 (Homo sapiens, UniProt P41161 1-510); conditions: protein: recombinant; tags: N-terminal GST; dsDNA, one strand shown
Summary of the method: as §1

HSF1 = HSF1 (Homo sapiens, UniProt Q00613 1-529); conditions: protein: recombinant; tags: N-terminal GST; chain copies: 3; dsDNA, one strand shown
Summary of the method: as §1

SPIC = biological target: T8, SPIC (Homo sapiens, UniProt Q8N5J4 1-248); conditions: protein: recombinant; tags: N-terminal GST; dsDNA, one strand shown
T8 sequence: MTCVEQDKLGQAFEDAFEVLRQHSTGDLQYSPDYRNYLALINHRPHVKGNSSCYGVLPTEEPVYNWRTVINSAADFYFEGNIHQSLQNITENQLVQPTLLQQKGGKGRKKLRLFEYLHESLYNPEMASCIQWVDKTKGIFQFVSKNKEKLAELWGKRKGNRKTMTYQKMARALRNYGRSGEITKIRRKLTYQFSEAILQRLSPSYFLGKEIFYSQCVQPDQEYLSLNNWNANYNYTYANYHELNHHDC
Summary of the method: as §1

ELF4 = ELF4 (Homo sapiens, UniProt Q99607 1-663); conditions: protein: recombinant; tags: N-terminal GST; dsDNA, one strand shown
Summary of the method: as §1

ELK4 = biological target: T9, ELK4 (Homo sapiens, UniProt P28324-2 1-405); conditions: protein: recombinant; tags: N-terminal GST; dsDNA, one strand shown
T9 sequence: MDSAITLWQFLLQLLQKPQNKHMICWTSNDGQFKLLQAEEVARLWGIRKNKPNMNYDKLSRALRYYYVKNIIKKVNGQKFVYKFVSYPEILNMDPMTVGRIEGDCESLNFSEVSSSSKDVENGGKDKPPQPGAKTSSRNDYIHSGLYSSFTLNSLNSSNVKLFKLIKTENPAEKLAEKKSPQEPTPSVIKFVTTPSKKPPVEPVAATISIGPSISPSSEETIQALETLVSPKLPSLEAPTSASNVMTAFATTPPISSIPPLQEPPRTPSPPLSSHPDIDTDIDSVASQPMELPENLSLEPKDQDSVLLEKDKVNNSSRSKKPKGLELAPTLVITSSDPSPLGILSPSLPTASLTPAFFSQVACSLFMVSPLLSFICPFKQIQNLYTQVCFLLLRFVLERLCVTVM
Summary of the method: as §1

ETV2 = biological target: T10, ETV2 (Homo sapiens, UniProt O00321 1-342); conditions: protein: recombinant; tags: N-terminal GST; dsDNA, one strand shown
T10 sequence: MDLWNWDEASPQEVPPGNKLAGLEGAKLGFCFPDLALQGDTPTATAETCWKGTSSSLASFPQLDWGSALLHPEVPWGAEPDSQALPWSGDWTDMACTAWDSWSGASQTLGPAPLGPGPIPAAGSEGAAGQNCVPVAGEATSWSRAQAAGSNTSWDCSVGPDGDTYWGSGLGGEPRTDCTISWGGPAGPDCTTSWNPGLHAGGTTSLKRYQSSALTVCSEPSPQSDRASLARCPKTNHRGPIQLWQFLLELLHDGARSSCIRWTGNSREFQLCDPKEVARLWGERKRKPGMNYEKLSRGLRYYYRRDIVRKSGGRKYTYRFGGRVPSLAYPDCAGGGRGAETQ
Summary of the method: as §1

ELF3 = biological target: T11, ELF3 (Homo sapiens, UniProt P78545 1-371); conditions: protein: recombinant; tags: N-terminal GST; dsDNA, one strand shown
T11 sequence: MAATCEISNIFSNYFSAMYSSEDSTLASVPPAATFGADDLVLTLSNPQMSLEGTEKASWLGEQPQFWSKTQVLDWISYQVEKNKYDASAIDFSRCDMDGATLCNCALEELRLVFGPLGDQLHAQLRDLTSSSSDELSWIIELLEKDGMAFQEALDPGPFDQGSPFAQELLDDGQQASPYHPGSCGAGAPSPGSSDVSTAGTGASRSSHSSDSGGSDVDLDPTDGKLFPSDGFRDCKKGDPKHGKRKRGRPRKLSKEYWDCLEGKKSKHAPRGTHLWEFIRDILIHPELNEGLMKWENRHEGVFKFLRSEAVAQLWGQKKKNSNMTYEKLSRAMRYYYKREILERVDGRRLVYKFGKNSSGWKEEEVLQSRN
Summary of the method: as §1

CRX = CRX (Homo sapiens, UniProt O43186 1-299); conditions: protein: recombinant; tags: N-terminal GST; dsDNA, one strand shown
Summary of the method: as §1

ETV1 = ETV1 (Homo sapiens, UniProt P50549 1-477); conditions: protein: recombinant; tags: N-terminal GST; dsDNA, one strand shown
Summary of the method: as §1

CRX, sequence (O43186 whole entry): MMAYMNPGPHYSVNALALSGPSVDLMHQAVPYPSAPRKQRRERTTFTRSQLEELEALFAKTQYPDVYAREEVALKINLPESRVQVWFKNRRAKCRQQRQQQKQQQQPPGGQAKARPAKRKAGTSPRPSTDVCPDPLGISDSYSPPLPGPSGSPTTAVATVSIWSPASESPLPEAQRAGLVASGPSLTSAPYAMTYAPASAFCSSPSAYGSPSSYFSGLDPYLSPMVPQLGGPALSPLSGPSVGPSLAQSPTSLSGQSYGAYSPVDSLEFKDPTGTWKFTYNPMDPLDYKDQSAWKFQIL
ETV5, sequence (P41161 whole entry): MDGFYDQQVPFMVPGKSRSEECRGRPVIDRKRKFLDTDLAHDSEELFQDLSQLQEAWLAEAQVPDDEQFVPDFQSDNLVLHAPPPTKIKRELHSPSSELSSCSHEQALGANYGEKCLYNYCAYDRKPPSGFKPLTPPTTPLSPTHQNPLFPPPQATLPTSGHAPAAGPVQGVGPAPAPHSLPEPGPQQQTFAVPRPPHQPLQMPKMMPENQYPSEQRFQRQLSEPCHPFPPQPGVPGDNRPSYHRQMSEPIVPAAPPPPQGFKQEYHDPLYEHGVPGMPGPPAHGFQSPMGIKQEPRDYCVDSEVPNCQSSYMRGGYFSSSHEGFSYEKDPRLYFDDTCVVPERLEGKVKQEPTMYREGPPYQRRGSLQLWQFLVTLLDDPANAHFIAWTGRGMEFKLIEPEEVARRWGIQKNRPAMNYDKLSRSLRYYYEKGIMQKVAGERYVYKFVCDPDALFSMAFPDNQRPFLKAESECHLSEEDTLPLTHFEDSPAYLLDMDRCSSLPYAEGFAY
SPIB, sequence (Q01892 whole entry): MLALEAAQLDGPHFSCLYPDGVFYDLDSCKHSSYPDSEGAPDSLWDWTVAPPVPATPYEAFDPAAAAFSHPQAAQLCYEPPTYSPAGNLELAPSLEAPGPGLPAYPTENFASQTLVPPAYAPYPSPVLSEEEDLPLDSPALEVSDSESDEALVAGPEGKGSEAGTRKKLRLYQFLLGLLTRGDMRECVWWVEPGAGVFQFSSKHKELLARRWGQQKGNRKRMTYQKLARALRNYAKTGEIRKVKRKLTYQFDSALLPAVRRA
ELF1, sequence (P32519 whole entry): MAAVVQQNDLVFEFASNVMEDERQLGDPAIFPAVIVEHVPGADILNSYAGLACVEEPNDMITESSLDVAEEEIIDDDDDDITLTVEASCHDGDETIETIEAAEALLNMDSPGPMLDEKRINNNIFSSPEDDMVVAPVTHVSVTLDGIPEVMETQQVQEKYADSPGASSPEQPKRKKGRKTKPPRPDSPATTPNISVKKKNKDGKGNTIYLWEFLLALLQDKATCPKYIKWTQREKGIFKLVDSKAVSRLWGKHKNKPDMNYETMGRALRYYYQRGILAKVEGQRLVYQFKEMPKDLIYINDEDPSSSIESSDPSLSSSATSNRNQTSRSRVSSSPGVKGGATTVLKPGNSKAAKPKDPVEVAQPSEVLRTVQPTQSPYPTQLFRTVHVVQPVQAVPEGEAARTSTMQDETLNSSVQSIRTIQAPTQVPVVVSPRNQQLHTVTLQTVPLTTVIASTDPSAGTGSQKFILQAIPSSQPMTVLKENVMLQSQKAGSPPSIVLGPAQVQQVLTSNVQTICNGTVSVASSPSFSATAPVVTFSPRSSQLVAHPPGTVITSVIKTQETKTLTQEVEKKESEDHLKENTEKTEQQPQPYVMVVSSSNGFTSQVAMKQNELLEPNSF
HSF1, sequence (Q00613 whole entry): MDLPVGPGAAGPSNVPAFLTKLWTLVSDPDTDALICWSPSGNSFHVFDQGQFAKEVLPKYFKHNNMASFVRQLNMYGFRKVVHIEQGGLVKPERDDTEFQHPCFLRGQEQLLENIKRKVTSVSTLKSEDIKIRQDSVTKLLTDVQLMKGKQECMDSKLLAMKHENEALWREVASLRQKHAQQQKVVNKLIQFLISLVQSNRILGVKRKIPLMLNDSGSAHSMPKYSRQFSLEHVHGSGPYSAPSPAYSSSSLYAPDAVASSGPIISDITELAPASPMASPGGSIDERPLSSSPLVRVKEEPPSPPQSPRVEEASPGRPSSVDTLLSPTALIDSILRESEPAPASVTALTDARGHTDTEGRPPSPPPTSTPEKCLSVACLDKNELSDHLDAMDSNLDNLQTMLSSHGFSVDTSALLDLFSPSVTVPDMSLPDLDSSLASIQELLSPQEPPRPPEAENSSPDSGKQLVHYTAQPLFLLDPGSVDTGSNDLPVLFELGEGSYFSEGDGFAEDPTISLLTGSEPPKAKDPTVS
ELF4, sequence (Q99607 whole entry): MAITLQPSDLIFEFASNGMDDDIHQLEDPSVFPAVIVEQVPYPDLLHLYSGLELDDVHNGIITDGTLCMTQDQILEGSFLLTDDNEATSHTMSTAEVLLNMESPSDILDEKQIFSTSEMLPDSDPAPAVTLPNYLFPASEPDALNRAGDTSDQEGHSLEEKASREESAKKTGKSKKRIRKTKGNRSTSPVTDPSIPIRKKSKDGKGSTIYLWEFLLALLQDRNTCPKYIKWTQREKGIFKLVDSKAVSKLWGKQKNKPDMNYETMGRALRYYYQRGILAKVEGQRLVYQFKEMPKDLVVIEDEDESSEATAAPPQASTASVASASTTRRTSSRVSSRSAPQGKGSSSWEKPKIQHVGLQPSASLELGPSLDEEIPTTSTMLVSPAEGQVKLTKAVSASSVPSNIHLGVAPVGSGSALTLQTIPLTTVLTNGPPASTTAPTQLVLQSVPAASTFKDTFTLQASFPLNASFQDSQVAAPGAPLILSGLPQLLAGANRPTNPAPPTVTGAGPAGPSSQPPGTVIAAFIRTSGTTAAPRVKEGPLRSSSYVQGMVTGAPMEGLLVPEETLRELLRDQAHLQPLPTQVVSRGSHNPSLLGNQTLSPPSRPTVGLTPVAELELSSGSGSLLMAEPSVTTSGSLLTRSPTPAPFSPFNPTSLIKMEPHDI
ETV1, sequence (P50549 whole entry): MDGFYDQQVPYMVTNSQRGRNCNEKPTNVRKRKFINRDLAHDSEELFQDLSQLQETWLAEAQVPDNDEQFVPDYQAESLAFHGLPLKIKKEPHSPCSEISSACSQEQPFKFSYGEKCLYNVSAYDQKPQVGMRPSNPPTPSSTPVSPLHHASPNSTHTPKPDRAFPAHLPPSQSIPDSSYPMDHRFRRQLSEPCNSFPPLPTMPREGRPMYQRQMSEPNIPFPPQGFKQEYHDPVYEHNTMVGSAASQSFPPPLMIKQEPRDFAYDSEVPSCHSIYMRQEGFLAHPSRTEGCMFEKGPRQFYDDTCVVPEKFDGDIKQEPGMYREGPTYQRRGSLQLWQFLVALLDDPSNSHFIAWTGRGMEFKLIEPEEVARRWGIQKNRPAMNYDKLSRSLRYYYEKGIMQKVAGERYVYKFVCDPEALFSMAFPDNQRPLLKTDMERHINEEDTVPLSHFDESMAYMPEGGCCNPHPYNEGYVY

Question: Which results are given for TATCCT?
Answer: binding signal (FLI1): 1.7 fold enrichment (6-mer frequency, TF over GST control); binding signal (ELK1): 1.79 fold enrichment (6-mer frequency, TF over GST control); binding signal (GABPA): 1.71 fold enrichment (6-mer frequency, TF over GST control); binding signal (ERG): 1.9 fold enrichment (6-mer frequency, TF over GST control); binding signal (ELF1): 1.73 fold enrichment (6-mer frequency, TF over GST control); binding signal (EHF): 1.81 fold enrichment (6-mer frequency, TF over GST control); binding signal (SPI1): 1.74 fold enrichment (6-mer frequency, TF over GST control); binding signal (SPIB): 1.8 fold enrichment (6-mer frequency, TF over GST control); binding signal (ELK3): 1.76 fold enrichment (6-mer frequency, TF over GST control); binding signal (FEV): 1.94 fold enrichment (6-mer frequency, TF over GST control); binding signal (ETV5): 1.95 fold enrichment (6-mer frequency, TF over GST control); binding signal (HSF1): 1.72 fold enrichment (6-mer frequency, TF over GST control); binding signal (SPIC): 1.87 fold enrichment (6-mer frequency, TF over GST control); binding signal (ELF4): 1.65 fold enrichment (6-mer frequency, TF over GST control); binding signal (ELK4): 1.83 fold enrichment (6-mer frequency, TF over GST control); binding signal (ETV2): 1.93 fold enrichment (6-mer frequency, TF over GST control); binding signal (ELF3): 1.59 fold enrichment (6-mer frequency, TF over GST control); binding signal (CRX): 2.28 fold enrichment (6-mer frequency, TF over GST control); binding signal (ETV1): 1.72 fold enrichment (6-mer frequency, TF over GST control)
